# Hit rate of the full screen: of about 2,000 compounds, about 110 (5.5%) showed an effect of 50% or more. The entries come from a sample that favours strong results as a whole.
# Target: Genome polyprotein (dengue virus type 2) (UniProt P29990)
# [1] = Thailand/16681/1984, Concentration 25.0 uM, Number of replicates 1.0
structure (smiles),measurement,setting,value
COc1ccc(S(=O)(=O)n2nc(OC(=O)c3cccc(-c4ccccc4Cl)c3)cc2N)cc1,inhibition,"Thailand/16681/1984, Concentration 49.5 uM, Number of replicates 2.0, Standard deviation 1.4490153953002987 %",18.8%
same,inhibition,"Thailand/16681/1984, Concentration 99.01 uM, Number of replicates 2.0, Standard deviation 0.6098804079928887 %",22.4%
same,inhibition,"Thailand/16681/1984, Concentration 198.0 uM, Number of replicates 2.0, Standard deviation 5.725656788050292 %",25.3%
COc1ccc(S(=O)(=O)N2CCC(C(=O)Nc3nc4ccccc4s3)CC2)cc1,inhibition,"Thailand/16681/1984, Concentration 49.5 uM, Number of replicates 2.0, Standard deviation 1.3648800018415175 %",2.28%
same,inhibition,"Thailand/16681/1984, Concentration 99.01 uM, Number of replicates 2.0, Standard deviation 0.35874487080545164 %",4.97%
same,inhibition,"Thailand/16681/1984, Concentration 198.0 uM, Number of replicates 2.0, Standard deviation 3.7738315130637563 %",5.55%
CCCCCC(=O)N[C@H](C(=O)Nc1ccc(C(N)=O)cc1)c1ccc(OCc2ccccc2)cc1,inhibition,"Thailand/16681/1984, Concentration 49.5 uM, Number of replicates 2.0, Standard deviation 0.6010644427830669 %",0.424%
same,inhibition,"Thailand/16681/1984, Concentration 99.01 uM, Number of replicates 2.0, Standard deviation 0.8411278167455505 %",0.131%
same,inhibition,"Thailand/16681/1984, Concentration 198.0 uM, Number of replicates 2.0, Standard deviation 0.2400633914962311 %",-0.732%
NC(=O)c1ccc(CNC(=O)c2ccc(OCc3ccccc3)cc2)cc1,inhibition,"Thailand/16681/1984, Concentration 49.5 uM, Number of replicates 2.0, Standard deviation 3.419970703357444 %",-0.579%
same,inhibition,"Thailand/16681/1984, Concentration 99.01 uM, Number of replicates 2.0, Standard deviation 3.9573061855257445 %",-0.365%
same,inhibition,"Thailand/16681/1984, Concentration 198.0 uM, Number of replicates 2.0, Standard deviation 3.324054675683989 %",-1.19%
CCCC[C@H](N)C(=O)N[C@@H](C(=O)NCc1ccc(C(N)=O)cc1)c1ccc(OCc2ccccc2)cc1,inhibition,"Thailand/16681/1984, Concentration 49.5 uM, Number of replicates 2.0, Standard deviation 0.45534308736890416 %",-4.77%
same,inhibition,"Thailand/16681/1984, Concentration 99.01 uM, Number of replicates 2.0, Standard deviation 0.9591594337975816 %",6.09%
same,inhibition,"Thailand/16681/1984, Concentration 198.0 uM, Number of replicates 2.0, Standard deviation 4.328590586700157 %",82.3%
CCCC[C@H](N)C(=O)N[C@H](C(=O)NCc1ccc(C(N)=O)cc1)c1ccc(OCc2ccccc2)cc1,inhibition,"Thailand/16681/1984, Concentration 49.5 uM, Number of replicates 2.0, Standard deviation 0.2650581585371317 %",-6.18%
same,inhibition,"Thailand/16681/1984, Concentration 99.01 uM, Number of replicates 2.0, Standard deviation 5.609533791033077 %",63.5%
same,inhibition,"Thailand/16681/1984, Concentration 198.0 uM, Number of replicates 2.0, Standard deviation 0.01804559465842439 %",99.8%
NC(=O)c1ccc(CNC(=O)NCc2ccc(OCc3ccccc3)cc2)cc1,inhibition,"Thailand/16681/1984, Concentration 49.5 uM, Number of replicates 2.0, Standard deviation 0.6584955649548859 %",-0.275%
same,inhibition,"Thailand/16681/1984, Concentration 99.01 uM, Number of replicates 2.0, Standard deviation 0.579227797958503 %",0.348%
same,inhibition,"Thailand/16681/1984, Concentration 198.0 uM, Number of replicates 2.0, Standard deviation 0.34476708449941224 %",-0.309%
C[C@@H](NCc1ccc(C(N)=O)cc1)c1ccc(OCc2ccccc2)cc1,inhibition,"Thailand/16681/1984, Concentration 49.5 uM, Number of replicates 2.0, Standard deviation 1.6752456853530722 %",0.14%
same,inhibition,"Thailand/16681/1984, Concentration 99.01 uM, Number of replicates 2.0, Standard deviation 1.116678580733439 %",0.358%
same,inhibition,"Thailand/16681/1984, Concentration 198.0 uM, Number of replicates 2.0, Standard deviation 0.6068608391781741 %",-0.175%
COc1ccccc1C1CCN(C(=O)C2CCN(c3ccc(C=O)cc3)CC2)CC1,inhibition,[1],12.3%
CN(C)Cc1ccc(C(=O)Nc2cc(Cl)cc(C(=O)NC(C)(C)CO)c2)[nH]1,inhibition,"Thailand/16681/1984, Concentration 49.5 uM, Number of replicates 2.0, Standard deviation 0.5051399787428742 %",0.205%
same,inhibition,"Thailand/16681/1984, Concentration 99.01 uM, Number of replicates 2.0, Standard deviation 1.5521383022614499 %",0.663%
same,inhibition,"Thailand/16681/1984, Concentration 198.0 uM, Number of replicates 2.0, Standard deviation 0.5964116239079592 %",5.64%
CCN(Cc1cc(Br)ccc1F)C(=O)C1CCN(c2ccc(C=O)cc2)CC1,inhibition,[1],15.9%
Cc1cc(N)c2c(Cl)ccc(Cl)c2n1,inhibition,"Thailand/16681/1984, Concentration 49.95 uM, Number of replicates 2.0, Standard deviation 8.427681720895945 %",-5.26%
same,inhibition,"Thailand/16681/1984, Concentration 99.9 uM, Number of replicates 2.0, Standard deviation 7.565581927359314 %",-3.92%
Cc1cc(Cl)c2c(N)ccc(C)c2n1,inhibition,"Thailand/16681/1984, Concentration 49.95 uM, Number of replicates 2.0, Standard deviation 5.268842944255752 %",34.7%
same,inhibition,"Thailand/16681/1984, Concentration 99.9 uM, Number of replicates 2.0, Standard deviation 0.5758298004935433 %",94.7%
Cc1cc(Cl)c2cccc(N)c2n1,inhibition,"Thailand/16681/1984, Concentration 49.95 uM, Number of replicates 2.0, Standard deviation 0.6589137143756747 %",13.5%
same,inhibition,"Thailand/16681/1984, Concentration 99.9 uM, Number of replicates 2.0, Standard deviation 0.20071745394997703 %",27.6%
Cc1cc(CO)c2cccc(Cc3cccc(NC(=O)c4cnn(Cc5c(C)noc5C)c4)c3)c2n1,inhibition,"Thailand/16681/1984, Concentration 49.95 uM, Number of replicates 2.0, Standard deviation 1.4870028556253494 %",-3.7%
same,inhibition,"Thailand/16681/1984, Concentration 99.9 uM, Number of replicates 2.0, Standard deviation 1.816697484259061 %",-0.8%
O=C(Nc1ccc(O)cc1)c1cccc(OCc2c(Cl)cccc2Cl)c1,inhibition,"Thailand/16681/1984, Concentration 49.5 uM, Number of replicates 2.0, Standard deviation 0.38856258601515087 %",5.85%
same,inhibition,"Thailand/16681/1984, Concentration 99.01 uM, Number of replicates 2.0, Standard deviation 1.1651546847054868 %",9.28%
same,inhibition,"Thailand/16681/1984, Concentration 198.0 uM, Number of replicates 2.0, Standard deviation 0.8272279968409002 %",12.6%
O=C(Nc1cccc(O)c1)c1cccc(OCc2c(Cl)cccc2Cl)c1,inhibition,"Thailand/16681/1984, Concentration 49.5 uM, Number of replicates 2.0, Standard deviation 2.2599777431890864 %",6.58%
same,inhibition,"Thailand/16681/1984, Concentration 99.01 uM, Number of replicates 2.0, Standard deviation 0.8121141369648937 %",8.41%
same,inhibition,"Thailand/16681/1984, Concentration 198.0 uM, Number of replicates 2.0, Standard deviation 0.4931997238761773 %",11.9%
O=C(O)c1cccc(NC(=O)c2cccc(OCc3c(Cl)cccc3Cl)c2)c1,inhibition,"Thailand/16681/1984, Concentration 49.5 uM, Number of replicates 2.0, Standard deviation 0.517131041635451 %",14.9%
same,inhibition,"Thailand/16681/1984, Concentration 99.01 uM, Number of replicates 2.0, Standard deviation 0.3657402361338958 %",47.1%
same,inhibition,"Thailand/16681/1984, Concentration 198.0 uM, Number of replicates 2.0, Standard deviation 0.23203020217005468 %",92.1%
Cc1cc(CO)c2cccc(Cc3cccc(NC(=O)[C@@H]4CC(=O)CCN4)c3)c2n1,inhibition,"Thailand/16681/1984, Concentration 49.95 uM, Number of replicates 2.0, Standard deviation 0.827370284601473 %",15.8%
same,inhibition,"Thailand/16681/1984, Concentration 99.9 uM, Number of replicates 2.0, Standard deviation 0.7401310286309556 %",32.9%
NCc1cccc(NC(=O)Cc2ccc(OCc3ccccc3)cc2)c1,inhibition,"Thailand/16681/1984, Concentration 49.5 uM, Number of replicates 2.0, Standard deviation 0.3616312555788717 %",-3.09%
same,inhibition,"Thailand/16681/1984, Concentration 99.01 uM, Number of replicates 2.0, Standard deviation 0.27421312838327405 %",-2.89%
same,inhibition,"Thailand/16681/1984, Concentration 198.0 uM, Number of replicates 2.0, Standard deviation 0.0354621897496722 %",-1.31%
NCc1cccc(NC(=O)[C@@H](NC(=O)OCc2ccccc2)c2ccc(F)cc2)c1,inhibition,"Thailand/16681/1984, Concentration 49.5 uM, Number of replicates 2.0, Standard deviation 2.4011437232418986 %",-4.62%
same,inhibition,"Thailand/16681/1984, Concentration 99.01 uM, Number of replicates 2.0, Standard deviation 1.9050608177527883 %",-3.96%
same,inhibition,"Thailand/16681/1984, Concentration 198.0 uM, Number of replicates 2.0, Standard deviation 2.2061626239616485 %",-3.52%
NCc1cccc(NC(=O)[C@@H](NC(=O)OCc2ccccc2)c2ccccc2)c1,inhibition,"Thailand/16681/1984, Concentration 49.5 uM, Number of replicates 2.0, Standard deviation 1.0300513707602847 %",0.869%
same,inhibition,"Thailand/16681/1984, Concentration 99.01 uM, Number of replicates 2.0, Standard deviation 0.7240873671299501 %",0.819%
same,inhibition,"Thailand/16681/1984, Concentration 198.0 uM, Number of replicates 2.0, Standard deviation 0.6193503939215136 %",0.644%
NCc1cccc(NC(=O)[C@@H](CCC(N)=O)NC(=O)OCc2ccccc2)c1,inhibition,"Thailand/16681/1984, Concentration 49.5 uM, Number of replicates 2.0, Standard deviation 0.6750820884014238 %",-3.1%
same,inhibition,"Thailand/16681/1984, Concentration 99.01 uM, Number of replicates 2.0, Standard deviation 2.465072002477128 %",-1.7%
same,inhibition,"Thailand/16681/1984, Concentration 198.0 uM, Number of replicates 2.0, Standard deviation 2.5897319885400165 %",-0.981%

# Source: ChEMBL document CHEMBL5606460, “ASAP - DENV-2 NS2B-NS3 protease fluorescence single point” (2024)
